Assay results taken from the supplement of paper PMC3545927.
The list shows a part of the results. No count for the full screen is at hand.

B1: HC2149 (peptide)
chain: CAYVVTSTWVAGNASASA
B2: HC698 (peptide)
chain: CANGVCWTVYAGNASASA
B3: HC1576 (peptide)
chain: CANIIMFAPTAGNASASA
B4: HC1627 (peptide)
chain: CAARGGRAAIAGNASASA
B5: FS-2195 (peptide)
chain: CARVGRGVSIAGNASASA
B6: FS-2263 (peptide)
chain: CARKGRVVIDAGNASASA
B7: FS-2470 (peptide)
chain: CARVGRQVVTAGNASASA
B8: FS-2098 (peptide)
chain: CARVGRSLPTAGNASASA
B9: FS-3117 (peptide)
chain: CARVGRSVTDAGNASASA
B10: FS-2194 (peptide)
chain: CARVCRSDNTAGNASASA
B11: HC572 (peptide)
chain: CALVGLMALTAGNASASA
B12: HC1993 (peptide)
chain: CARVCCSMSYAGNASASA
B13: HC1457 (peptide)
chain: CAMALYDVVTAGNASASA
B14: FS-2838 (peptide)
chain: CARVGRSSKQAGNASASA
B15: FS-2341 (peptide)
chain: CARKGRSEDIAGNASASA
B16: FS-2620 (peptide)
chain: CARVPRDPSTAGNASASA
B17: HC2231 (peptide)
chain: CAEVVTSTDVAGNASASA
B18: HC1260 (peptide)
chain: CAASSSASQLAGNASASA
B19: HC2027 (peptide)
chain: CAVVFCSMSYAGNASASA
B20: FS-2308 (peptide)
chain: CARSLRDLMEAGNASASA
B21: FS-1803 (peptide)
chain: CARVSKDVEDAGNASASA
B22: FS-1800 (peptide)
chain: CARVCRDLMDAGNASASA
B23: HC2031 (peptide)
chain: CAVVDCSMSYAGNASASA
B24: HC1049 (peptide)
chain: CAGLSTLPGNAGNASASA
B25: FS-2582 (peptide)
chain: CARQARHYHQAGNASASA
B26: FS-2172 (peptide)
chain: CARQRKESETAGNASASA
B27: FS-2364 (peptide)
chain: CARQRRCLPQAGNASASA
B28: FS-2224 (peptide)
chain: CARQARAVPQAGNASASA
B29: FS-2466 (peptide)
chain: CARTMKSVNAAGNASASA
B30: FS-1915 (peptide)
chain: CARQARFSSQAGNASASA
B31: FS-2363 (peptide)
chain: CARQRKSVNAAGNASASA
B32: FS-3043 (peptide)
chain: CARQRRQVWKAGNASASA
B33: FS-2367 (peptide)
chain: CARQRRTVGQAGNASASA
B34: HC340 (peptide)
chain: CAIAYFSMVGAGNASASA
B35: HC1333 (peptide)
chain: CAAELATRSFAGNASASA
B36: HC1327 (peptide)
chain: CAVVLTESTLAGNASASA
B37: HC1301 (peptide)
chain: CAFAQALPVWAGNASASA
B38: HC672 (peptide)
chain: CAWRLLAPITAGNASASA
B39: FS-2824 (peptide)
chain: CARTKRAQSPAGNASASA
B40: HC1636 (peptide)
chain: CARTKLKLTPAGNASASA
B41: FS-1870 (peptide)
chain: CARTKRQIPHAGNASASA
B42: FS-1795 (peptide)
chain: CARSVRLGGPAGNASASA
B43: FS-2527 (peptide)
chain: CARTKRTPGPAGNASASA
B44: FS-2830 (peptide)
chain: CARTKRTRRPAGNASASA
B45: HC802 (peptide)
chain: CARTITTGSPAGNASASA

Target: furin, P09958
Sequence (P09958 whole entry): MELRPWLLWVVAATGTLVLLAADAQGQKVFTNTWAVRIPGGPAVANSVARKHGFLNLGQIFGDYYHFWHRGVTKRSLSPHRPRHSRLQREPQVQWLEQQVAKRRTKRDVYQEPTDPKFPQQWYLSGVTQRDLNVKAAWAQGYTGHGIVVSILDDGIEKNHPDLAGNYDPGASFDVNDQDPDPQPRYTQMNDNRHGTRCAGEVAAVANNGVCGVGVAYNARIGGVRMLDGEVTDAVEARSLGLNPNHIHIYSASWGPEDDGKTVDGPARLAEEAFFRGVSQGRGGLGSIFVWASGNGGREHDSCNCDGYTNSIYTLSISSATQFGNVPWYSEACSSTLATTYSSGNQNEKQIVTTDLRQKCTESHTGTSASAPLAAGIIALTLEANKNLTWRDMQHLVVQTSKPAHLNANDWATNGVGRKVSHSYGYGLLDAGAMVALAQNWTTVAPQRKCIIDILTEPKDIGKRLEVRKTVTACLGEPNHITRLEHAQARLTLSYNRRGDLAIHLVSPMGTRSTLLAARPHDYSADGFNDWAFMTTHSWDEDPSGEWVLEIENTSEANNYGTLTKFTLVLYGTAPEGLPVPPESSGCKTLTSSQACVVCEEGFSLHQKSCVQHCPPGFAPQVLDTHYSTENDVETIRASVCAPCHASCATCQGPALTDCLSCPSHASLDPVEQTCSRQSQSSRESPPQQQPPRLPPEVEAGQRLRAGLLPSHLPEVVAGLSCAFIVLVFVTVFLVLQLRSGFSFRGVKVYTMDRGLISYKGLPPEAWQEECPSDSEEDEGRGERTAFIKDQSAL
Assay: furin cleavage Z-score vs untreated control; higher = more cleavage, active = 3.5 or more, inactive = 1 or less, 8 variable residues between constant flanks
Summary of the method: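 Furin-free reactions served as the baseline for the cleavage Z-score, which is the log read count lowess-adjusted and scaled by median absolute deviation. Counts came from released DNA, adapter-tagged by PCR and sequenced. Purified furin had cut 8-mer peptides fused to a cDNA oligonucleotide on magnetic beads during 7.5, 15 or 30 min at 1:10 enzyme:substrate.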
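Also: purified furin at 1:10 enzyme:substrate in 50 mM HEPES pH 7.5.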

Sequence	furin cleavage Z-score (7.5 min)	furin cleavage Z-score (15 min)	furin cleavage Z-score (30 min)
B1	0.323 (inactive)	-0.464 (inactive)	-0.44 (inactive)
B2	-1.07 (inactive)	2.25	-1.18 (inactive)
B3	-0.25 (inactive)	-0.574 (inactive)	-0.569 (inactive)
B4	0.309 (inactive)	-1.06 (inactive)	0.234 (inactive)
B5	-0.488 (inactive)	-0.0472 (inactive)	2.09
B6	-1.41 (inactive)	-0.368 (inactive)	0.767 (inactive)
B7	1.41	4.05 (active)	2.16
B8	8.92 (active)	10.2 (active)	8.81 (active)
B9	9.08 (active)	9.86 (active)	8.63 (active)
B10	2.3	1.13	4.01 (active)
B11	-0.292 (inactive)	-0.497 (inactive)	-0.985 (inactive)
B12	-1.56 (inactive)	0.796 (inactive)	0.275 (inactive)
B13	-0.109 (inactive)	-0.594 (inactive)	1.06
B14	0.0354 (inactive)	0.533 (inactive)	2.07
B15	0.928 (inactive)	1.18	-0.197 (inactive)
B16	0.232 (inactive)	0.063 (inactive)	1.18
B17	-0.548 (inactive)	0.743 (inactive)	-0.721 (inactive)
B18	1.48	0.251 (inactive)	0.48 (inactive)
B19	1.89	0.607 (inactive)	-0.194 (inactive)
B20	0.906 (inactive)	1.52	1.89
B21	0.222 (inactive)	-0.204 (inactive)	-0.557 (inactive)
B22	4.33 (active)	7.74 (active)	7.6 (active)
B23	-1.66 (inactive)	-0.65 (inactive)	-0.452 (inactive)

Sequence	furin cleavage Z-score (7.5 min)	furin cleavage Z-score (15 min)	furin cleavage Z-score (30 min)
B24	0.578 (inactive)	-0.00394 (inactive)	0.293 (inactive)
B25	0.232 (inactive)	1.85	2.09
B26	-0.961 (inactive)	-0.283 (inactive)	-0.371 (inactive)
B27	-0.0379 (inactive)	0.942 (inactive)	2.63
B28	3.01	5.06 (active)	5.46 (active)
B29	1.07	2.56	0.0466 (inactive)
B30	-1.25 (inactive)	-0.103 (inactive)	0.0874 (inactive)
B31	1.57	3.81 (active)	4.35 (active)
B32	2.63	5.18 (active)	6.07 (active)
B33	6.93 (active)	8.06 (active)	7.82 (active)
B34	-0.888 (inactive)	-0.599 (inactive)	0.982 (inactive)
B35	2.09	0.0816 (inactive)	1.22
B36	0.79 (inactive)	0.145 (inactive)	0.957 (inactive)
B37	-1.52 (inactive)	0.477 (inactive)	-2.4 (inactive)
B38	-1.21 (inactive)	-0.661 (inactive)	-0.636 (inactive)
B39	6.65 (active)	6.74 (active)	5.31 (active)
B40	-0.273 (inactive)	-0.712 (inactive)	0.0379 (inactive)
B41	7.68 (active)	12 (active)	8.92 (active)
B42	0.0283 (inactive)	0.734 (inactive)	-1.33 (inactive)
B43	5.68 (active)	6.29 (active)	6.29 (active)
B44	0.799 (inactive)	1.15	0.99 (inactive)
B45	-0.428 (inactive)	-0.048 (inactive)	0.343 (inactive)
